Shown are actives, neighbours in structure and some others; about 4.8% of the full set was active somewhere.
USP1 inh = Inhibitors of USP1/UAF1: Primary Screen | Ubiquitin carboxyl-terminal hydrolase 1 (Homo sapiens), O94782 | recombinant USP1/UAF1, Ub-Rhodamine cleavage fluorescence | Potency, µM (top dose mostly 57.1 µM), most hits filed as inhibitors | 0.23% of 390,000 active; further: nearly all actives have a fitted effect of over 60% in size
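USP1/UAF1 complex (1 nM) preincubated 15 min at room temperature with compound, then Ub-Rho substrate (150 nM final) added. Kinetic fluorescence at 480/540 nm over 6 reads at 60 s intervals; 50 mM HEPES pH 7.8, 0.5 mM EDTA, 0.1 mg/ml BSA, 1 mM TCEP, 0.01% Tween-20.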
ATXN2 expr inh = Primary qHTS for Inhibitors of ATXN expression. HEK-293 ATXN2-luciferase reporter, luminescence, 24 h. Potency, µM (doses to about 57 µM), actives largely listed as inhibitors. 0.72% of 360,000 active; further: nearly all actives have a fitted effect of over 55% in size
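qHTS (up to 57 uM final) was run with 24 h compound exposure of reporter cells at 37 °C. Each well was multiplexed: SteadyGlo luminescence measured ATXN2-luciferase expression after a fluorogenic Gly-Phe-AFC viability readout (25 uM final).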
IL1B secr inh = qHTS for Inhibitors of Inflammasome Signaling: IL-1-beta AlphaLISA Primary Screen; THP-1 LPS/ATP IL-1B secretion, AlphaLISA, 16 h; active compounds read low; activity change, % at 57.5 µM; 4.7% of 360,000 active; AID 743279, 2014; in the data active means activity change below about -50%; inconclusive means mostly about -30% to -49%
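Secreted IL-1B measured by AlphaLISA bead assay after 16 h compound exposure of THP-1 cells; compounds (final up to 57.5 uM) added 1 h before LPS (250 ng/mL) and ATP (1.25 mM) stimulation; lower signal means less secretion.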
USP2a inh = qHTS Assay for Inhibitors of Ubiquitin-specific Protease USP2a Using CHOP2 as the Reporter. USP2 core, Ub-CHOP2 coupled fluorogenic reporter, 485/531. Ubiquitin carboxyl-terminal hydrolase 2 (Homo sapiens), O75604. 0.01% of 330,000 active. Potency, µM (series often up to 38.3 µM), actives largely listed as inhibitors
Target sequence (O75604 whole entry, looked up): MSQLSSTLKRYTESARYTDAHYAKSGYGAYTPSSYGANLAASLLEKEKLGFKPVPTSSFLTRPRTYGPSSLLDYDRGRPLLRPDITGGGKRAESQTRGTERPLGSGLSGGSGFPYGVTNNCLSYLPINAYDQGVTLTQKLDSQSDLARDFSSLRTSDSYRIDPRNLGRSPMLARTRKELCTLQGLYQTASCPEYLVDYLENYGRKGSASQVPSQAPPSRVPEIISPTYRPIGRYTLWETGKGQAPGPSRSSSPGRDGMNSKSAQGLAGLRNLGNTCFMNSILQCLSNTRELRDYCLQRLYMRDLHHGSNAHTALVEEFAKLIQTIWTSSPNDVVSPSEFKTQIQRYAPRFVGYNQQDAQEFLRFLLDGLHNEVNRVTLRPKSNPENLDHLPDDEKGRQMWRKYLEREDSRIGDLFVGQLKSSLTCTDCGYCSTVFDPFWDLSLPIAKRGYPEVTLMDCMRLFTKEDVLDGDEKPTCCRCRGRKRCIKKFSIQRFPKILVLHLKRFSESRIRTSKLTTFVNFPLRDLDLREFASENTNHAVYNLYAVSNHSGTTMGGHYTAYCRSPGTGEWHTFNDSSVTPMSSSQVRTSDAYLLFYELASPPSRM
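USP2 core (10nM final) preincubated 30min RT with compound in 20mM Tris-HCl pH 8.0, 2mM CaCl2, 2mM beta-mercaptoethanol, 0.05% CHAPS; 25nM Ub-CHOP2 plus 25nM reporter substrate added, fluorescence (Ex485/Em531) read after 60min.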
ATXN viability = Viability Counterscreen for Primary qHTS for Inhibitors of ATXN expression; 0.49% of 400,000 active; S2 cells (HEK-293 line with an ATXN2-luciferase reporter) viability, CellTiter-Fluor protease fluorescence, 24 h; Potency, µM (highest dose often 56.7 µM), actives largely listed as cytotoxic; further: nearly all actives have a fitted effect of over 40% in size
Hits are given with their value; . = inactive; ? = inconclusive; / = not tested or not shown; ! = repeats disagree; [ ] = remark or other dose. Unless noted, the call rests on the fitted dose curve; in most records, active means well fitted curve in the direction sought with a large enough effect; inconclusive means small, poorly fitted or top-dose-only effect, or another doubt; inactive means no such curve, though single readings can be large; an effect the other way counts as inactive or inconclusive.

SMILES	USP1 inh	ATXN2 expr inh	IL1B secr inh	USP2a inh	ATXN viability
O=C1NC(=Nc2ccccc2)S/C1=C\C=C\c1ccco1	.	.	.	5.62µM	?
CCC(C(=O)NC(C)(C)C)N(Cc1ccccc1Cl)C(=O)c1snc(C(N)=O)c1N (centres undefined)	.	.	.	.	.
c1cn2c(NC3CCCC3)c(-c3ccc(N4CCOCC4)cc3)nc2cn1	.	.	.	.	/
O=C(O)Cc1cn(Cc2ccc(F)cc2)c2ccccc12	.	.	.	.	.
COCCCn1c(SCC(=O)Nc2ccccc2OC)nc2c(sc3ccccc32)c1=O	.	/	/	/	/
CCN1CCc2c(sc(NC(=O)c3ccc(S(=O)(=O)N4CCCC4)cc3)c2C(=O)NC)C1	.	.	-97	.	.
COC(=O)C1=C(C)N(Cc2ccccc2)C(=NCc2cccc(C(F)(F)F)c2)N[C@H]1c1cccc(F)c1	.	31.6µM	-103.7	.	/
CCc1ccccc1NC(=O)c1ccc(CN2CCC(Cc3ccccc3)CC2)cc1	.	.	-80	.	.
COc1cc(C=O)c(Br)cc1OCC(=O)NCCc1ccccc1	.	/	.	.	.
O=Cc1c(-c2ccc(Cl)cc2)oc2ccc(O)cc12	.	.	-55.5	/	.
COc1ccc(C=C2C=C(C(C)(C)C)C(=O)C(C(C)(C)C)=C2)cc1OC	.	?	-96	.	.
COc1ccc(CCNC(=O)/C(C#N)=C/c2cccc(OCc3ccccc3)c2)cc1OC	.	.	?	.	.
O=c1[nH]c(C2CCN(S(=O)(=O)Cc3ccccc3)CC2)nc2c1nnn2Cc1ccccc1Cl	.	.	.	.	.
Cc1ccc(N2NC(=O)/C(=C\c3cc4c(cc3[N+](=O)[O-])OCO4)C2=O)cc1C	.	?	-105	.	?
COc1ccc(N2CCc3c(C)nc4c(OC)cccc4c32)cc1	.	.[11.3 µM]	-96	.	?
Cc1cc(C(=O)CN2C(=O)C(=O)N(CC(C)C)C2=O)c(C)n1C1CC1	.	.	.	.	.
O=c1nc2n(-c3ccccc3F)c3ccccc3cc-2c(=O)[nH]1	.	.	/	/	/
CC(=O)N1CCN(c2ccc(NCc3cccc4ccccc34)cc2)CC1	.	.	-76	.	.
O=C(Cn1nc(-c2ccccc2)ccc1=O)NCc1ccc(F)cc1Cl	.	/	/	/	/
CC(C)N1CCCC(C)(C(=O)Nc2cccc(Oc3ccccc3)c2)C1 (centres undefined)	/	.	.	/	.
CCCN(c1ccccc1F)S(=O)(=O)c1cc(-c2cc(C)no2)ccc1OC	.	/	.	.	.
CC[C@H](C)[C@@H]1NC(=O)[C@@H](CC(C)C)NC(=O)[C@H](C(C)C)NC(=O)[C@H]2CSSC[C@H](NC1=O)C(=O)N2	/	0.794µM	-115.5	/	?
CCN(c1ccccc1)c1cc2ccccc2c(=O)[nH]1	25µM	.	.	.	.
CCOC(=O)C1=C(N)Oc2cc(O)ccc2C1c1ccccc1 (centres undefined)	.	/	.	.	?
COc1ccc(C(=O)Nc2nnc(SCc3cc(=O)c4cccc(F)c4[nH]3)s2)cc1	.	/	/	/	/
SMILES	USP1 inh	ATXN2 expr inh	IL1B secr inh	USP2a inh	ATXN viability
Cc1cc(S(=O)(=O)N2CCN(CC(=O)N(C)Cc3ccccc3)CC2)ccc1Br	.	.	?	.	.
COc1cc(=O)n2c(c1C(=O)NCc1ccco1)CCN(Cc1cc3ccccc3[nH]1)CC2	/	/	/	/	.
CC(=O)C(Cc1ccccc1)NC(=O)CCl (centres undefined)	.	.	.	.	.
CC(C)(C)OC(=O)NCCCC[C@H](NC(=O)c1[nH]cnc1C(=O)N[C@@H](Cc1ccccc1)C(=O)OC(C)(C)C)C(=O)OC(C)(C)C	?	.	-56	.	?
CC1(C(=O)NCc2ccccc2)Cc2c(-c3cccc(C(N)=O)c3)ccnc2O1 (centres undefined)	/	.	.	/	?
CN(C)c1nc(-c2ccccc2)nc(-c2ccc(Cl)cc2)c1C#N	.	.	.	.	?
COc1ccc(NC(=O)c2[nH]nc3c2CSc2ccccc2-3)c(OC)c1	.	/	/	/	/
Nc1nc(N)c(-c2cccc(C(F)(F)F)c2)c(Cc2cccc(C(F)(F)F)c2)n1	.	?	-81	/	.
CCn1c(CN2CCC(C)CC2)nc2cc(NC(=O)c3cccc([N+](=O)[O-])c3)ccc21	?	.	/	/	.
O=C(Nc1ccccc1C(=O)N/N=C/c1ccncc1)c1ccccc1	.	.	.	.	.
COC(=O)C(OC(=O)c1ccccc1)C(C)Br (centres undefined)	?	.	.	.	.
COc1ccc2c(c1)-c1nc(-n3ncc(C(=O)NCc4cccnc4)c3C3CC3)ncc1CC2	/	/	/	/	.
CC(=O)N1CCN(c2ccc(NC(=O)c3ccc4c(c3)OCCO4)cc2)CC1	.	.	.	.	.
Nc1nccc(Oc2ccc(NC(=O)c3c[nH]cc(-c4ccc(F)cc4)c3=O)cc2F)c1Cl	/	31µM	/	/	/
COc1ccc(NC(=O)C2(C)CCN2CCOc2ccccc2)cc1OC (centres undefined)	/	.	.	/	.
COc1cc2c(cc1OC)C(SC)=NC(C)(C)C2	.	?	-102	.	?
CC(C)OC(=O)Nc1ccc2c(c1)N(C(=O)CCN(C)C)c1ccccc1CC2	.	.	.	.	.
Cc1nc2cc(NCc3ccccc3O)ccc2n1Cc1ccccc1	.	.	-54	.	.
Cc1cccc(COCC(Cc2ccccc2)N2CCN(C(=O)c3ccc(Cl)c(Cl)c3)CCC2=O)c1 (centres undefined)	.	?	-74	.	?
N#C/C(=C\C=C\c1ccccc1[N+](=O)[O-])C(=O)NC1CCCCC1	.	?	-104.0	.	?
CC(C)(C#CCN1CCCCC1)OCCOC(c1ccccc1)c1ccccc1	.	.	-61	.	?
Cc1cc(SCC(=O)Nc2cccc(S(=O)(=O)NC3=NCCCCC3)c2)nc2ccccc12	.	/	-57	.	.
CN(C)c1cc[n+](CC(=O)Nc2ccc(Oc3ccccc3)cc2)cc1	.	?	-77.0	.	?
O=C1Nc2ccc(Br)cc2/C1=C/C(=O)c1ccccc1	.	?	-103.4	/	?

From PubChem BioAssay
